LmPK inh = qHTS Assay for Inhibitors of Leishmania Mexicana Pyruvate Kinase (LmPK). Potency, µM (series often up to 57.5 µM), most hits filed as inhibitors. actives 0.37% (n = 290,000). Q27686. AID 1721, 2009. purified LmPK, Kinase-Glo ATP luminescence, 1 h
Target sequence (Q27686 whole entry, looked up): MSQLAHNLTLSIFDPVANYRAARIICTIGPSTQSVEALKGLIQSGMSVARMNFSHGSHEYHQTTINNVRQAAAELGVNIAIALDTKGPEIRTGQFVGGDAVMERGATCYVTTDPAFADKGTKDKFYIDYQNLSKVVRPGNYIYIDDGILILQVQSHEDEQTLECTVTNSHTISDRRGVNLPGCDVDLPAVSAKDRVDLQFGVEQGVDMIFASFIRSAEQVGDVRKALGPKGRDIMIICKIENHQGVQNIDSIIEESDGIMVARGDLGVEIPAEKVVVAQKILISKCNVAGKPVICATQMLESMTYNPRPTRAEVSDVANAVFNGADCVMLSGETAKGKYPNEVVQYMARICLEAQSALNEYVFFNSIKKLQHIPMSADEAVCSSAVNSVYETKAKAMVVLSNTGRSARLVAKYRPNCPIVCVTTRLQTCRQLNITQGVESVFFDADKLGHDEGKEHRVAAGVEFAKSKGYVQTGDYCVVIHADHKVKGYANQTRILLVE
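ATP generated from ADP (0.1 mM) and PEP (0.5 mM) by 0.1 nM LmPK over 1 h at room temperature (pH 7.2 imidazole buffer) was detected by coupled luciferase luminescence. Values were normalized to uninhibited and no-enzyme wells.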
Cycloheximide cs = Cycloheximide Counterscreen for Small Molecule Inhibitors of Shiga Toxin. cell reporter, cycloheximide protein synthesis inhibition counterscreen. actives 12% (n = 300,000). max response, %; in the data active = max response mostly above about 13%, no sharp cut-off; inactive = mostly below about 14%; also: read at 38.3 µM for the half of the compounds with a filed dose
Shiga inhibitor = A qHTS for Small Molecule Inhibitors of Shiga Toxin. Vero cells, Shiga toxin protein synthesis inhibition reporter. actives 9.2% (n = 290,000). AID 2315, 2010. inhibition, % at 38.7 µM; in the data active = inhibition mostly above about 28%, no sharp cut-off; inactive = mostly below about 43%
Pf growth 48h = Primary qHTS for delayed death inhibitors of the malarial parasite plastid, 48 hour incubation | P. falciparum luciferase growth in erythrocytes, 48 h | actives 5.9% (n = 310,000) | Potency, µM (series often up to 28.7 µM), hits mostly inhibitors
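Growth was read as firefly luciferase luminescence after a 48 h, 37 C, 5% CO2 exposure of compounds to reporter-bearing P. falciparum cultures (0.1% parasitemia, 2% hematocrit final) in Albumax-supplemented RPMI 1640.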
Pf growth 96h = Primary qHTS for delayed death inhibitors of the malarial parasite plastid, 96 hour incubation; P. falciparum luciferase reporter growth, 96 h; Potency, µM (highest dose often 28.7 µM), usual class: inhibitors; actives 6.9% (n = 320,000); AID 504834, 2011
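Two parasite generations (96 h, 37 C, 5% CO2) of compound exposure in infected erythrocytes (0.05% parasitemia, 2% hematocrit). Luciferase-reporter P. falciparum; decreased luminescence indicates inhibited growth, aimed at apicoplast-acting delayed death.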
A number is an active result; [ ] = remark or other dose. Sampled rows, rich in hits. Any-hit rate of the full collection: about 22%. Unless noted, calls follow the shape of the dose curve; as a rule, active = well fitted inhibition curve with a large enough effect; inconclusive = small, poorly fitted or top-dose-only effect, or another doubt; inactive = no such curve, though single readings can be large or run the other way.

Screening Cc1cc(C)n(-c2nc(NCc3cccnc3)c3c4c(sc3n2)COC(C)(C)C4)n1 returned LmPK inh inactive, Cycloheximide cs 22.0 and Shiga inhibitor inactive.
CC1CCN(C(=O)COc2cccc3c2CCN(Cc2ccccc2)C3=O)CC1 was read as LmPK inh inactive, Cycloheximide cs inactive, Shiga inhibitor inactive, Pf growth 48h inactive and Pf growth 96h inactive.
For COc1ccccc1N1CCN(C(=O)CCCCCn2c(=O)[nH]c3ccsc3c2=O)CC1 the results were LmPK inh inactive, Cycloheximide cs inactive, Shiga inhibitor inactive, Pf growth 48h 13.1µM and Pf growth 96h inactive.
Cc1ccc(CSc2ccc(-c3cccs3)nn2)cc1 was read as LmPK inh inactive, Cycloheximide cs 46.2, Shiga inhibitor 46.7, Pf growth 48h inactive and Pf growth 96h inactive.
Cc1cccc(-n2c(O)c(C=NC3CCS(=O)(=O)C3)c3ccccc3c2=O)c1C (stereo not drawn) was read as LmPK inh inactive, Cycloheximide cs inactive, Shiga inhibitor inactive, Pf growth 48h inactive and Pf growth 96h inactive.
For CC(=O)Nc1ccc(N(C(=O)c2ccco2)C(C(=O)NC2CCCC2)c2cccs2)cc1 (stereo not drawn) the results were LmPK inh inactive, Cycloheximide cs inactive, Shiga inhibitor inactive, Pf growth 48h inconclusive and Pf growth 96h inconclusive.
CCCc1c(C(=O)N/N=C(/C)c2ccncc2)nnn1-c1nonc1N was read as LmPK inh inactive, Cycloheximide cs inactive, Shiga inhibitor inactive, Pf growth 48h inactive and Pf growth 96h inactive.
Screening COc1ccc(CC(=O)OCc2nnc(-c3ccccc3)o2)cc1 returned LmPK inh inactive, Cycloheximide cs inactive, Shiga inhibitor inactive, Pf growth 48h inconclusive and Pf growth 96h inactive.
Screening Cc1cc(NS(=O)(=O)c2ccc(NC(=O)COc3cc(C)c(Cl)c(C)c3)cc2)no1 returned Pf growth 48h inconclusive and Pf growth 96h inactive.
Screening Cc1ccc(S(=O)(=O)N2C(=O)CCC2C(=O)Nc2ccc3c(c2)OCCO3)cc1 (stereo not drawn) returned LmPK inh inactive, Cycloheximide cs inactive, Shiga inhibitor inactive and Pf growth 48h inactive.
`O=C(NNS(=O)(=O)c1ccc(F)cc1F)c1csc(-c2cccnc2)n1` gave LmPK inh inactive, Cycloheximide cs inactive, Shiga inhibitor inactive, Pf growth 48h inactive and Pf growth 96h inconclusive.
For C=CCn1c(SCC(=O)NC2CCS(=O)(=O)C2)nnc1-c1ccncc1 (stereo not drawn) the results were LmPK inh inactive, Cycloheximide cs inactive, Shiga inhibitor inactive, Pf growth 48h 2.6µM and Pf growth 96h inactive.
For NC(=O)CF the results were Cycloheximide cs inactive and Shiga inhibitor inactive.
O=C(O)c1ccc(N=NN2CCCCCC2)cc1 was read as LmPK inh inactive, Cycloheximide cs 42, Shiga inhibitor 74, Pf growth 48h inactive and Pf growth 96h inactive.
For Cc1ccc(NC(=O)n2ccc(-c3ccc(-n4ccnc4)cc3)n2)cc1 the results were LmPK inh inactive, Cycloheximide cs 40, Shiga inhibitor 85, Pf growth 48h inactive and Pf growth 96h inactive.
CCc1ccc(-c2cc(C(=O)O)c3ccccc3n2)s1 was read as LmPK inh inactive, Cycloheximide cs inactive, Shiga inhibitor inactive, Pf growth 48h inactive and Pf growth 96h inconclusive.
O=C(O)CSCC(=O)Nc1ccc(-c2nc3ccccc3s2)cc1 was read as LmPK inh inactive, Cycloheximide cs 35, Shiga inhibitor 54, Pf growth 48h inactive and Pf growth 96h inactive.
Cc1cc(C)nc(SCC(=O)c2ccc(C)c(C)c2)n1 was read as LmPK inh inactive, Cycloheximide cs 10.7, Shiga inhibitor inactive, Pf growth 48h inactive and Pf growth 96h 9.28µM.
For O=C(Nc1nc2ccccc2[nH]1)c1ccccc1 the results were LmPK inh 16µM, Cycloheximide cs 17, Shiga inhibitor inactive and Pf growth 48h inactive.
`CCc1c(C)c2ccc(OC(C)C(=O)NC(Cc3c[nH]c4ccc(O)cc34)C(=O)O)c(C)c2oc1=O` (stereo not drawn) gave LmPK inh inactive, Cycloheximide cs inactive, Shiga inhibitor inactive, Pf growth 48h inactive and Pf growth 96h inactive.
Screening C=CCn1cnc2c(sc3nc(C)cc(C)c32)c1=O returned LmPK inh inactive, Cycloheximide cs inactive, Shiga inhibitor inactive, Pf growth 48h inactive and Pf growth 96h inactive.
Screening CC(C)NC(=O)CSc1nccc(-c2cccs2)n1 returned LmPK inh inactive, Cycloheximide cs inactive, Shiga inhibitor inactive, Pf growth 48h inactive and Pf growth 96h inactive.
COc1ccc(-c2cc(C(=O)NCc3cccnc3)no2)cc1OC was read as LmPK inh inactive, Cycloheximide cs inactive, Shiga inhibitor inactive, Pf growth 48h inactive and Pf growth 96h 9.3µM.
Screening COc1ccccc1-c1nc(-c2ccc(C)nc2OC)no1 returned LmPK inh inactive, Cycloheximide cs 49, Shiga inhibitor 93, Pf growth 48h inactive and Pf growth 96h inactive.
For CSc1nc(-c2ccccc2)nn1S(=O)(=O)c1ccccc1 the results were LmPK inh inactive, Cycloheximide cs 18, Shiga inhibitor inactive, Pf growth 48h inactive and Pf growth 96h inactive.
`COc1ccc(N=C2NC(=O)/C(=C\C=C\c3ccccc3)S2)cc1` gave LmPK inh inactive, Cycloheximide cs inactive, Shiga inhibitor inactive, Pf growth 48h inconclusive and Pf growth 96h inactive.
Screening CC(=O)NCCn1c(SCC(=O)NC2CCCCC2)nc2ccccc2c1=O returned LmPK inh inactive, Cycloheximide cs inactive, Shiga inhibitor inactive, Pf growth 48h inactive and Pf growth 96h inconclusive.
For O=C(Nc1nc2ccc(F)cc2s1)c1cccs1 the results were LmPK inh inactive, Cycloheximide cs 50, Shiga inhibitor 126, Pf growth 48h inactive and Pf growth 96h inconclusive.
Screening O=C(Nc1nc2c(s1)CCCC2)c1cccc(S(=O)(=O)N2CCCc3ccccc32)c1 returned LmPK inh inactive, Cycloheximide cs inactive, Shiga inhibitor inactive, Pf growth 48h 9.3µM and Pf growth 96h inconclusive.
For O=[N+]([O-])c1nn(-c2ccc3c(c2)OCCO3)n(O)c1=Nc1ccc(Cl)cc1 the results were LmPK inh inactive, Cycloheximide cs 34, Shiga inhibitor 117, Pf growth 48h inactive and Pf growth 96h inconclusive.

High-throughput results: PubChem BioAssay, National Center for Advancing Translational Sciences (NCATS)
